Measured values published in the supplement of paper PMC10338343.
± gives the standard deviation. In all, about 8,200 sequences were measured (“pre-steady-state target cleavage rate”: median about 0.024, highest 2% from about 1.3 on). The sample as a whole holds a higher share of the highest values than the screen did.

System: MIWI (PIWIL1) piRISC loaded with L1MC piRNA (30 nt)
Experiment: pre-steady-state target cleavage rate (min^-1); MIWI and MILI are mouse PIWI proteins and EfPiwi is from a freshwater sponge; tags in brackets are library labels; higher = faster piRNA-guided slicing of the target
Settings: guide: L1MC piRNA 5'p-UAACUAAAUACUAUGCAAGCUGUAGGUCCU
Method in brief: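 Three pooled Cleave-'n-Seq trials supplied the data, with k3 capped at 0.0001 min^-1. In each, […] transcribed, DNA-blocked target RNA library and 1 nM active affinity-purified piRISC with one synthetic guide reacted in HEPES–potassium acetate buffer at 33 °C for 0–8 or 0–960 min, with or without 500 nM GTSF1 partner protein. Uncleaved targets were sequenced and normalised to depth and to weakly complementary targets. A burst-and-steady-state fit provided the pre-steady-state cleavage rate.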

[1] = auxiliary factor: 500 nM mouse GTSF1
[2] = auxiliary factor: none (no GTSF1)
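Further: 1 nM active piRISC with 0.1 nM target library at 33 °C single turnover.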

Sequence	pre-steady-state target cleavage rate [1]	pre-steady-state target cleavage rate [2]
AGGACCUUCAGCUUCCAUAGUAUUUAGUUA	0.101 ± 0.023	0.00546 ± 0.0024
UGGACGAACAGCUUGCAUAGUAUUUAGUUA	1.17 ± 0.036	0.0856 ± 0.015
AGGACCUACAGCUUGACAUAGUAUUUAGUUA	1.07 ± 0.093	0.0105 ± 0.0047
AGGUCCUACAGCUUGCUUAGUAUUUAGUUA	1.54 ± 0.069	0.0542 ± 0.011
UCCUGGAUGUGCGUUGCAUAGUAUUUAGUUA	0.28 ± 0.032	0.00987 ± 0.0029
UCCACCUACAGCUUGGAUAGUAUUUAGAUA	0.319 ± 0.042	0.0137 ± 0.0027
AGGACCUCCAGCUUGCAUAGUAUUUAGUUA	1.22 ± 0.048	0.0926 ± 0.018
UCCUGGUUCAGCUUGCAUAGUAUUUAGUUA	0.972 ± 0.042	0.0721 ± 0.016
UGGACCAACAGCUUGCAAAGUAUUUAGUUA	1.38 ± 0.062	0.0368 ± 0.0072
UCCUGGAUGAGCUUGCAUAGUUUUAAGUUA	0.0288 ± 0.0084	0.00673 ± 0.0032
ACGACCUACAGCUUGCAUAGUAUUUUCAAA	0.618 ± 0.067	0.00505 ± 0.004
UCCUGGAUCAGCUUGCAUACUUUUUAGUUA	0.014 ± 0.0033	0.00335 ± 0.0016
UCCACCAACAGCUAGCAUAGUAUUUAGUUA	0.97 ± 0.033	0.0197 ± 0.0045
UCCUCCUACAGCAUGCAUAGUAUAUAGUUA	0.786 ± 0.042	0.00795 ± 0.0022
UGGACGUUCAGCUUGCAUAGUAUUUAGUUA	1.37 ± 0.052	0.0691 ± 0.012
UCGAGCUACACCUUGCAUAGUAUUUAGUUA	1.01 ± 0.046	0.0524 ± 0.0089
UCCUCUCUACAGCUUGCAUAGUAUUUAGUUA	0.797 ± 0.038	0.0529 ± 0.0081
UCCUGCUACAGCUUGCAUAGUAUAAUGUAA	0.188 ± 0.038	
UCCUGGAACAGCUUGCAUAGUUUUUUGUUA	0.197 ± 0.025	0.0238 ± 0.0057
UCCUCCUAGAGCUUGCUUAGUAUUUAGUUA	1.04 ± 0.059	0.0213 ± 0.0041
UCCUGGUACAGCUUGCAUAGUAGUUAGUUA	0.433 ± 0.051	0.0224 ± 0.0045
UGGACCUACAGCUUGCUUACUAUUUAGUUA	0.493 ± 0.031	0.0127 ± 0.0038

Sequence	pre-steady-state target cleavage rate [1]	pre-steady-state target cleavage rate [2]
UCCUGGAUCAGCUUGCUAUAGUAUUUAGUUA	0.00584 ± 0.0043	
UCCUGGAUGUCCAUGCAUAGUAAUUAGUUA	0.00537 ± 0.0047	
UCCUGGAUGAGCUUGAAUAGUAUUUAGUUA	0.944 ± 0.045	0.0233 ± 0.007
UCGACCUACUGCUUGCAUAGUAUUUAGUUA	1.41 ± 0.035	0.0694 ± 0.011
UCCUGGAUGAGCUACCAUAGUAUUUAGUUA	0.0107 ± 0.0041	
UCCUCGAACAGCUUGCAUAGUAUUUAGUAA	0.982 ± 0.042	0.0424 ± 0.008
UCGACCUACAGCUUGCAUAGUAUUAAGAUA	0.248 ± 0.029	0.00627 ± 0.0027
UCCUCCUACAGCUUGGAUAGUAUUUAGAUA	0.372 ± 0.039	0.00865 ± 0.0019
UGGACCUUCAGCUUGCAUAGUAUUUAGUUA	1.45 ± 0.067	0.069 ± 0.011
UGGACCUACAGGUUGCAUAGUAAUUAGUUA	0.731 ± 0.055	0.0177 ± 0.0042
AGGACCUACAGCUUGCAUAGUAUUUAGUUA [g2:g30:cont:t1A]	1.35 ± 0.057	0.0941 ± 0.015
UCCUGGAUCAGCUUGCAUACUAAUUAGUUA	0.0563 ± 0.0091	0.00771 ± 0.0023
UGGACCUACAGCUUGCAUAUUAUUUAGUUA	1.71 ± 0.12	0.0442 ± 0.0088
UCGAACUACAGCUUGCAUAGUAUUUAGUUA	1.39 ± 0.049	0.0698 ± 0.011
UCGUACCUACAGCUUGCAUAGUAUUUAGUUA	0.909 ± 0.034	0.0778 ± 0.016
AGGACCUACAGCAUGCAUAGUAUUUAGUAA	0.986 ± 0.075	0.0556 ± 0.014
UCGAGCUACAGCUUGCAUAGUAUUUAGUAA	1.08 ± 0.082	0.0348 ± 0.0066
UCCUCCUAGCAGCUUGCAUAGUAUUUAGUUA	1.12 ± 0.046	0.0448 ± 0.0093
UCCUGGAUGUCCUUUCAUAGUAUUUAGUUA	0.0134 ± 0.004	
UCGACCUCAGCUUGCAUAGUAUUUAGUUA	1.38 ± 0.056	0.064 ± 0.013
UCCACCUACAGCUUGCAUAGUAUAUACAAA	0.413 ± 0.089	
AGGACCUACACCUUGCAUAGUAUUAAGUUA	0.627 ± 0.054	0.0334 ± 0.0069

Sequence	pre-steady-state target cleavage rate [1]	pre-steady-state target cleavage rate [2]
UCCUGGUACAGCUUGCAUAGUUUUUAGUAA	0.177 ± 0.037	0.0195 ± 0.0054
UCCUGCUUCAGCUUGCAUAGUAUUUAGUUA	1.19 ± 0.051	0.0684 ± 0.012
UCGACGUACAGCUUGCAUUGUAUUUAGUUA	0.883 ± 0.027	0.0351 ± 0.0076
UGGACCUACAGCUUGCAUAGUAUUUUAGUUA	1.38 ± 0.079	0.0467 ± 0.012
UCCUGGAUGUCCUUGCAUAGUAUAAUGUUA	0.0139 ± 0.0063	
UCCUGGAUGAGCUUGCAUUGUAUUUACUUA	0.0649 ± 0.016	0.00906 ± 0.0031
UCGACCUACAGCAUGCAUAGUAUUUAGUUA	1.48 ± 0.049	0.0548 ± 0.013
UCCACCUACCGCUUGCAUAGUAUUUAGUUA	1.11 ± 0.05	0.0544 ± 0.0086
UCCUGGAUGUGCAUUGCAUAGUAUUUAGUUA	0.223 ± 0.023	0.0111 ± 0.0032
UCCUGGAUGAGCUUGCUUAGUAUUUACUUA	0.254 ± 0.042	0.0202 ± 0.005
AGUGACCUACAGCUUGCAUAGUAUUUAGUUA	1.38 ± 0.056	0.0885 ± 0.015
AGGACCUACAGCUUGCAUAGAAUUUUGUUA	0.501 ± 0.047	0.0183 ± 0.0047
AGGAGCUACAGCUUGCUUAGUAUUUAGUUA	1.3 ± 0.061	0.0523 ± 0.011
UCCUGGAUCCAGCUUGCAUAGUAUUUAGUUA	1.31 ± 0.081	0.0546 ± 0.016
UCCUGGAUCACCAUGCAUAGUAUUUAGUUA	0.0303 ± 0.0068	
UCCUGGAUGUCGUUGCAUAGUAUUUAGGUUA	0.00749 ± 0.0034	
AGGACCUACAGCUUGCAUAGUAUAUAGUUA	0.884 ± 0.066	0.0667 ± 0.017
UCCACCAACAGCUUGCAUAGUAUUUAGUAA	0.644 ± 0.039	0.0342 ± 0.0071
UCCUCCUACAGCUUGCAAAGUAUUUACAAA	0.267 ± 0.036	0.00344 ± 0.0031
UCCUGGAUGUCGAUGCAUAGUAUUGAGUUA	0.02 ± 0.006	
